# Screens as filed in PubChem.
# FBW7 activator – activators of human E3 ligase FBW7 | AlphaScreen FBW7–phospho-cyclin E peptide binding, activator screen | normalized activity (activation), % at 26.1 µM | 650,000 compounds, 0.13% hits; in the data active = normalized activity above about 1.9%;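 note: purified mutant Fbw7 with reduced substrate affinity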
# MITF inh – inhibitors of human MITF; O75030; AlphaScreen MITF homodimerization, bead proximity signal; inhibition, % at 2.6 µM; 650,000 compounds, 0.91% hits; AID 1259374; in the data active = inhibition above about 50%;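 note: 0% = vehicle wells with protein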
# GPR151 activ – activators of human GPR151; Q8TDV0; PathHunter beta-arrestin GPR151 cells, luminescence; activation, % at 11.2 µM; 650,000 compounds, 1% hits; AID 1508602; in the data active = activation above about 4.9%;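 note: 0% = median of compound wells and 100% = cells with positive control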
# Target sequence (Q8TDV0 whole entry, looked up): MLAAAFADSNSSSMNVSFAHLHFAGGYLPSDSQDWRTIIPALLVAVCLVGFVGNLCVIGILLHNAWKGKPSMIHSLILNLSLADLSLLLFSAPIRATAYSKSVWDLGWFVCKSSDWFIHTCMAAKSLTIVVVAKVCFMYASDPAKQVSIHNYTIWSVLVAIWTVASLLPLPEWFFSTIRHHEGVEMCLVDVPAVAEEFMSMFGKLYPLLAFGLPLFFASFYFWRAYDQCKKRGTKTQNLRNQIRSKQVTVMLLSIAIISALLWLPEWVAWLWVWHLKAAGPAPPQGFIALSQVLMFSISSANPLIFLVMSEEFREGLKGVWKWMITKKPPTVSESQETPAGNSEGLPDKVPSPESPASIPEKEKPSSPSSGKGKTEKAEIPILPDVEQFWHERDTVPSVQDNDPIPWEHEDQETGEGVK
# TEAD-YAP block – TEAD-YAP interaction inhibition; inhibition, % at 9.12 µM; HEK-TIYL cells, TEAD-Gal4/YAP UAS-luciferase luminescence; AID 1259422; 640,000 compounds, 1.4% hits; in the data active = inhibition above about 32%;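 note: 0% = median of test compound wells and 100% = reference inhibitor wells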
# An asterisk follows results filed as active; . = no result shown; ! = a repeat was not active. This is a sample that favours compounds with a hit; in the whole collection about 3.4% have one here.
SMILES,FBW7 activator,MITF inh,GPR151 activ,TEAD-YAP block
O=C(COc1ccccc1F)Nc1cc(-c2ccccc2)nn1CCO,-0.1,-3.3,0.3,-9.9
O=C(Nc1ccc2oc(-c3ccc(-c4ccccc4)cc3)nc2c1)c1ccco1,2.5*,2.7,-0.9,-3.0
Cc1cc(C(F)(F)F)c(C#N)c(SCc2nnc(-c3ccccc3)o2)n1,-0.2,-0.3,-1.5,41.1*
Cc1cc(C(=O)NNC(=O)C(O)(c2ccccc2)c2ccccc2)cs1,1.9*,3.6,0.6,2.1
Cc1ccc(-c2cnc3ccc(NCc4ccc5c(c4)OCO5)nn23)cc1,0.0,7.5,-0.2,48.1*
COc1cc(Nc2ncnc3c2nc(Nc2cccc(N(C)C)c2)n3C(C)C)cc(OC)c1OC,0.3,16.4,-1.2,1.2
Cc1cc(=O)[nH]c(SCC(=O)N(c2ccccn2)c2ccccn2)n1,-0.7,8.8,-1.3,10.3
O=c1[nH]c2ccc(Oc3ccc4[nH]c(=O)c(=O)[nH]c4c3)cc2[nH]c1=O,-0.1,16.4,0.7,-6.4
NNC(=O)Cn1cnc([N+](=O)[O-])n1,0.7,2.2,1.7,3.0
COc1ccccc1Oc1ccc(S(=O)(=O)Nc2ccc3c(c2)OCCO3)cc1,0.0,12.8,1.6,44.3*
COc1ccc(OC)c(C2C=C(c3ccc(C)cc3)Nc3ncnn32)c1 (stereo not given),-0.1,-0.7,-0.6,66.0*
COc1cccc(C2C(C#N)=C(N)N(N(C)C)C3=C2C(=O)CC(c2ccccc2)C3)c1OC (stereo not given),0.0,21.1,-1.8,55.0*
COC(=O)Cn1c(=O)n(-c2ccc(F)cc2)c(=O)c2oc3ccccc3c21,0.0,-7.3,0.1,2.7
CN1C=C/C(=C/c2cccc[n+]2C)c2ccccc21,-0.1,-5.6,-0.2,13.1
CC1=CC(=O)C(N2CCC(Cc3ccccc3)CC2)=CC1=O,-0.3,59.6*,-1.6,4.0
Cc1ccsc1/C=C(/C#N)C(=O)NCc1ccccc1,0.1,8.3,-0.8,-10.8
Cc1ccccc1CN1CCN(Cc2cccc3ccccc23)CC1,-0.2,79.2*,0.4,-6.1
Cn1c(=O)c2c(ncn2Cc2ccc(C(C)(C)C)cc2)n(C)c1=O,0.5,16.9,0.9,57.0*
CCOc1ccc(NC=C2C(=O)OC3(CCCCC3)OC2=O)cc1,0.0,5.1,-1.5,17.8
O=S(=O)(NCc1cccnc1)c1ccc(Cc2ccc(S(=O)(=O)NCc3cccnc3)cc2)cc1,-0.2,4.8,-0.5,51.5*
CCCC(=O)NC(c1ccc(OC)cc1)c1c(O)ccc2ccccc12 (stereo not given),-0.2,-14.6,0.1,44.5*
O=C1NCCN(Cc2ccccc2C(F)(F)F)C1CC(=O)N1CCc2sccc2C1 (stereo not given),0.2,5.3,-0.7,21.0
FC(F)(F)c1cccc(N2CCN(Cc3cccnc3)CC2)c1,-0.1,45.6,-0.8,6.8
COc1ccc2c(c1)c1nc(N(C)C)nc3c1n2CCN3C,0.1,12.2,-0.1,87.8*
O=C(NCCOc1ccccc1)c1cc(NCc2ccc3c(c2)OCO3)nc2ccccc12,0.0,13.4,6.1*,-5.5
SMILES,FBW7 activator,MITF inh,GPR151 activ,TEAD-YAP block
CCc1nn2cc(-c3ccccc3)nc2s1,0.2,10.3,-9.9,74.3*
c1ccc(Nc2nc(NC3CC3)c3ncn(-c4ccsc4)c3n2)cc1,0.1,1.1,-1.2,49.3*
COc1cc([N+](=O)[O-])ccc1N/C=C/C(=O)c1cccs1,0.5,5.8,-4.0,79.6*
COc1nc(N)c(C#N)c(-c2cccc([N+](=O)[O-])c2)c1C#N,-0.1,-8.7,0.8,2.6
CC(C)c1ccc2oc(-c3ccc(N)cc3O)nc2c1,-0.1,-3.2,-0.9,86.8*
CN=c1scc(-c2cccs2)n1/N=C/c1ccc(O)c(O)c1O,-0.7,32.0,-2.6,71.2*
COc1cc([N+](=O)[O-])ccc1N/C=C/C(=O)c1ccccc1,0.0,-5.1,-4.7,71.3*
O=C(c1cc(-c2cccc(O)c2)on1)N1CCOCC1,0.1,14.8,-4.9,64.7*
COc1ccc2oc(-c3cccc(NC(C)=O)c3)nc2c1,0.0,-1.8,-8.4,40.4*
CC1CCc2c(sc3ncn(CC(=O)OC4CCCCC4)c(=O)c23)C1 (stereo not given),-0.1,-6.4,0.6,5.1
Cc1cc(C(=O)NN=C2CCN(C)CC2)c2ccccc2n1,-0.1,1.0,-1.3,51.0*
c1cc(-c2cnc3ccc(NCc4ccc5c(c4)OCO5)nn23)ccn1,0.2,8.7,-0.1,47.1*
O=C(Nc1ccccc1)C1CCCN1C(=O)Nc1ccc(F)cc1F (stereo not given),0.3,18.4,-0.7,-0.3
O=C(N1CCCCC1)n1nnc2ccccc21,0.6,1.7,-0.5,74.8*
CC(C)C(NC(=O)C1CCOC1)c1nnc2n1CCN(C(=O)C#Cc1ccccc1)CC2 (stereo not given),0.0,14.0,1.8,10.8
Cc1ccc(C2C(C#N)=C(N)Oc3c2ccc2cccnc32)cc1 (stereo not given),0.0,-0.2,1.6,37.4*
CN1CCN(c2ccnc3c(-c4ccc(Cl)cc4)cnn23)CC1,0.2,-9.4,-0.2,-53.6
COc1ccccc1-c1cc(C(=O)N/N=C\c2ccccc2)[nH]n1,-0.1,3.2,2.5,-3.0
c1csc(-c2cn3ccc4ccccc4c3n2)c1,2.5*,4.0,-6.1,-30.5
c1cnc(Nc2nccc(Nc3ccc(N4CCOCC4)cc3)n2)cn1,0.0,3.0,1.4,-3.9
CC1CCCCC1NC(=O)Cn1c2ccccc2n2c(=O)n(Cc3ccncc3)nc12 (stereo not given),0.1,5.0,1.7,11.1
O=C1c2cccc3c(Oc4ccccc4[N+](=O)[O-])ccc(c23)C(=O)N1n1cnnc1,-0.1,5.2,-0.7,35.6*
CCOC(=O)c1nnn(-c2nonc2N)c1CN(CC)c1ccccc1,-0.1,-2.5,-1.0,-8.3
O=c1sc2cc(SC(F)(F)F)cc([N+](=O)[O-])c2s1,0.9,2.8,1.7,3.6
CNC(=O)NC(=O)C(C)N1CCN(c2ccccn2)CC1 (stereo not given),0.6,15.2,1.1,-5.2
SMILES,FBW7 activator,MITF inh,GPR151 activ,TEAD-YAP block
Cc1nc(SCc2nnc(-c3ccccc3)o2)c(C#N)c(C)c1C,-0.4,-3.2,0.1,92.1*
O=C(O)c1ccc2c(c1)C(=O)N(c1ccccc1C(=O)O)C2=O,0.3,19.5,-0.8,-6.3
Cc1ccc(NC(=O)CCNS(=O)(=O)c2ccc3nc(-c4ccccc4)[nH]c3c2)cc1,-0.2,-2.6,0.4,12.1
CCCCC[C@H](O)/C=C/[C@H]1[C@H](O)CC(=O)[C@@H]1C/C=C\CCCC(=O)NCCO,.,2.7,1.0,.
Cc1cc(NC2CCCCC2)nc(NCc2ccccc2)n1,0.1,-8.5,-0.2,42.9*
CNC(=O)c1ccccc1Nc1cc(NCc2ccccc2)ncc1C(F)(F)F,0.1,17.9,0.7,22.0
O=C(CN1CCCC1)Nc1ccc(-c2nc3cc(NC(=O)CN4CCCC4)ccc3o2)cc1,0.0,-2.9,0.3,36.4*
Cc1nc(C)n(-c2ccc(Nc3nccc(N(CCO)Cc4ccccc4)n3)cc2)n1,-0.1,-6.0,0.7,51.5*
CCCN(CCC)C(=O)CSc1nc2n[nH]c(C)c2c(=N)n1-c1cccc(C)c1,0.3,16.2,0.1,-19.9
